# Source: the supplement of paper PMC8728848
# This excerpt belongs to a sample that is enriched for the strongest signals.
# B1: PNGase F (Flavobacterium meningosepticum) (protein)
# chain: GIPAPADNTVNIKTFDKVKNAFGDGLSQSAEGTFTFPADVTAVKTIKMFIKNECPNKTCDEWDRYANVYVKNKTTGEWYEIGRFITPYWVGTEKLPRGLEIDVTDFKSLLSGNTELKIYTETWLAKGREYSVDFDIVYGTPDYKYSAVVPVVQYNKSSIDGVPYGKAHTLALKKNIQLPTNTEKAYLRTTISGWGHAKPYDAGSRGCAEWCFRTHTIAINNSNTFQHQLGALGCSANPINNQSPGNWTPDRAGWCPGMAVPTRIDVLNNSLIGSTFSYEYKFQNWTNNGTNGDAFYAISSFVIAKSNTPISAPVVTNLDPHHHHHH
# Experiments:
# Experiment in all cases: glycan array binding signal (z-score within array); higher = stronger binding
# Conditions in all cases: glycan notation: IUPAC condensed, linker removed
# [1] = target: Fuc(a1-2)Gal(b1-3)GalNAc(b1-3)Gal
# Method in brief: (§1)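 Glycan array data were curated from 3228 arrays in the Consortium for Functional Glycomics database and kept only where the protein sequence was available. Glycan names were converted to IUPAC-condensed notation, and columns mapping to the same glycan were averaged. The binding signal is a within-array Z-score, averaged across arrays of the same protein sequence at different concentrations or buffers and across linkers. Negative Z-scores can be read as non-binding.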
# [2] = target: Fuc(a1-2)Gal(b1-3)GlcNAc6S
# Method in brief: as §1
# [3] = target: Fuc(a1-2)Gal3S(b1-4)GlcNAc
# Method in brief: as §1
# [4] = target: Fuc(a1-2)[Gal(a1-3)]Gal(b1-3)GalNAc(b1-3)Gal(a1-4)Gal(b1-4)Glc
# Method in brief: as §1
# [5] = target: Fuc(a1-2)[Gal(a1-3)]Gal(b1-3)GlcNAc(b1-6)GalNAc
# Method in brief: as §1
# [6] = target: Fuc(a1-2)[Gal(a1-3)]Gal(b1-4)GlcNAc(b1-2)Man(a1-3)[Fuc(a1-2)[Gal(a1-3)]Gal(b1-4)GlcNAc(b1-2)Man(a1-6)]Man(b1-4)GlcNAc(b1-4)GlcNAc
# Method in brief: as §1
# [7] = target: Fuc(a1-2)[Gal(a1-3)]Gal(b1-4)GlcNAc(b1-3)GalNAc
# Method in brief: as §1
# [8] = target: Fuc(a1-2)[Gal(a1-3)]Gal(b1-4)GlcNAc(b1-3)[Fuc(a1-2)[Gal(a1-3)]Gal(b1-4)GlcNAc(b1-6)]GalNAc
# Method in brief: as §1
# [9] = target: Fuc(a1-2)[Gal(a1-3)]Gal(b1-4)GlcNAc(b1-6)GalNAc
# Method in brief: as §1
# [10] = target: Fuc(a1-2)[Gal(a1-3)]Gal(b1-4)[Fuc(a1-3)]Glc
# Method in brief: as §1
# [11] = target: Fuc(a1-3)[Gal(b1-4)]GlcNAc
# Method in brief: as §1
# [12] = target: Fuc(a1-3)[Gal(b1-4)]GlcNAc(b1-2)Man
# Method in brief: as §1
# [13] = target: Fuc(a1-3)[Gal(b1-4)]GlcNAc(b1-6)[Gal(b1-3)GlcNAc(b1-3)]Gal(b1-4)Glc
# Method in brief: as §1
# Fuc(a1-4)GlcNAc = target: Fuc(a1-4)GlcNAc
# Method in brief: as §1
# [14] = target: Gal(b1-3)GalNAc(b1-3)Gal(a1-4)Gal(b1-4)Glc
# Method in brief: as §1
# [15] = target: Gal(b1-3)GlcNAc(b1-3)GalNAc
# Method in brief: as §1
# [16] = target: Gal(b1-3)[GlcNAc(b1-6)]GalNAc
# Method in brief: as §1
# [17] = target: Gal(b1-3)[Neu5Ac(b2-6)]GalNAc
# Method in brief: as §1
# [18] = target: Gal(b1-4)GlcNAc(b1-3)Gal(b1-4)GlcNAc(b1-2)[Gal(b1-4)GlcNAc(b1-3)Gal(b1-4)GlcNAc(b1-6)]Man(a1-6)[Gal(b1-4)GlcNAc(b1-3)Gal(b1-4)GlcNAc(b1-2)Man(a1-3)]Man(b1-4)GlcNAc(b1-4)GlcNAc
# Method in brief: as §1
# [19] = target: Gal(b1-4)GlcNAc(b1-3)GalNAc
# Method in brief: as §1
# [20] = target: Gal(b1-4)GlcNAc(b1-3)[Gal(b1-4)GlcNAc(b1-6)]Gal(b1-4)GlcNAc
# Method in brief: as §1
# [21] = target: Gal(b1-4)GlcNAc(b1-3)[GlcNAc(b1-6)]Gal(b1-4)GlcNAc
# Method in brief: as §1
# [22] = target: Gal(b1-4)GlcNAc(b1-6)[Gal(b1-4)GlcNAc(b1-3)]GalNAc
# Method in brief: as §1
# Gal(b1-6)Gal = target: Gal(b1-6)Gal
# Method in brief: as §1
# [23] = target: Gal3S(b1-4)[Fuc(a1-3)]GlcNAc6S
# Method in brief: as §1
# Gal3S4S(b1-4)GlcNAc = target: Gal3S4S(b1-4)GlcNAc
# Method in brief: as §1
# Gal3S6S(b1-4)GlcNAc6S = target: Gal3S6S(b1-4)GlcNAc6S
# Method in brief: as §1
# Gal6S(b1-4)Glc6S = target: Gal6S(b1-4)Glc6S
# Method in brief: as §1
# GlcA(b1-3)GlcNAc = target: GlcA(b1-3)GlcNAc
# Method in brief: as §1
# [24] = target: GlcNAc(a1-3)Gal(b1-4)GlcNAc
# Method in brief: as §1
# [25] = target: GlcNAc(a1-4)Gal(b1-4)GalNAc
# Method in brief: as §1
# [26] = target: GlcNAc(b1-2)[GlcNAc(b1-4)]Man(a1-3)[GlcNAc(b1-4)][GlcNAc(b1-2)[GlcNAc(b1-6)]Man(a1-6)]Man(b1-4)GlcNAc(b1-4)[Fuc(a1-6)]GlcNAc
# Method in brief: as §1
# [27] = target: GlcNAc(b1-3)Gal(b1-4)GlcNAc
# Method in brief: as §1
# [28] = target: GlcNAc(b1-3)Gal(b1-4)GlcNAc(b1-3)Gal(b1-4)GlcNAc(b1-3)Gal(b1-4)GlcNAc(b1-3)Gal(b1-4)GlcNAc(b1-2)[GlcNAc(b1-3)Gal(b1-4)GlcNAc(b1-3)Gal(b1-4)GlcNAc(b1-3)Gal(b1-4)GlcNAc(b1-3)Gal(b1-4)GlcNAc(b1-6)]Man(a1-6)[GlcNAc(b1-3)Gal(b1-4)GlcNAc(b1-3)Gal(b1-4)GlcNAc(b1-3)Gal(b1-4)GlcNAc(b1-3)Gal(b1-4)GlcNAc(b1-2)Man(a1-3)]Man(b1-4)GlcNAc(b1-4)[Fuc(a1-6)]GlcNAc
# Method in brief: as §1
# GlcNAc(b1-3)Man = target: GlcNAc(b1-3)Man
# Method in brief: as §1
# GlcNAc(b1-4)GlcNAc = target: GlcNAc(b1-4)GlcNAc
# Method in brief: as §1
# GlcNAc(b1-6)GalNAc = target: GlcNAc(b1-6)GalNAc
# Method in brief: as §1
# [29] = target: Man(a1-2)Man(a1-2)Man(a1-3)Man
# Method in brief: as §1
# [30] = target: Neu5Ac(a2-3)Gal(b1-3)GalNAc(b1-4)[Neu5Ac(a2-3)]Gal(b1-4)Glc
# Method in brief: as §1
# Neu5Ac(a2-3)Gal(b1-4)Glc = target: Neu5Ac(a2-3)Gal(b1-4)Glc
# Method in brief: as §1
# [31] = target: Neu5Ac(a2-3)Gal(b1-4)GlcNAc(b1-3)Gal(b1-4)GlcNAc(b1-3)[Neu5Ac(a2-3)Gal(b1-4)GlcNAc(b1-3)Gal(b1-4)GlcNAc(b1-6)]GalNAc
# Method in brief: as §1
# [32] = target: Neu5Ac(a2-3)[Neu5Ac(a2-6)]GalNAc
# Method in brief: as §1
# Neu5Ac(a2-6)Gal = target: Neu5Ac(a2-6)Gal
# Method in brief: as §1
# [33] = target: Neu5Ac(a2-6)Gal(b1-4)GlcNAc(b1-2)Man(a1-3)[Neu5Ac(a2-6)Gal(b1-4)GlcNAc(b1-2)Man(a1-6)]Man(b1-4)GlcNAc(b1-4)GlcNAc
# Method in brief: as §1
# [34] = target: Neu5Ac(a2-6)Gal(b1-4)GlcNAc(b1-3)Gal(b1-4)GlcNAc(b1-3)[Neu5Ac(a2-6)Gal(b1-4)GlcNAc(b1-3)Gal(b1-4)GlcNAc(b1-6)]GalNAc
# Method in brief: as §1
# [35] = target: Neu5Ac(a2-6)Gal(b1-4)GlcNAc(b1-6)[Gal(b1-3)GlcNAc(b1-3)]Gal(b1-4)Glc
# Method in brief: as §1
# [36] = target: Neu5Ac(a2-6)Gal(b1-4)GlcNAc6S
# Method in brief: as §1
# Neu5Ac(a2-8)Neu5Ac = target: Neu5Ac(a2-8)Neu5Ac
# Method in brief: as §1
# [37] = target: Neu5Ac(a2-8)Neu5Ac(a2-3)Gal(b1-3)GalNAc(b1-4)[Neu5Ac(a2-3)]Gal(b1-4)Glc
# Method in brief: as §1
# Neu5Gc(a2-3)Gal(b1-4)Glc = target: Neu5Gc(a2-3)Gal(b1-4)Glc
# Method in brief: as §1
# [38] = target: Neu5Gc(a2-3)Gal(b1-4)GlcNAc
# Method in brief: as §1
# [39] = target: Neu5Gc(a2-6)Gal(b1-4)GlcNAc
# Method in brief: as §1
binder,measurement,setting,value
B1,glycan array binding signal (z-score),[1],1.61
same,glycan array binding signal (z-score),[2],-0.123
same,glycan array binding signal (z-score),[3],-0.157
same,glycan array binding signal (z-score),[4],0.033
same,glycan array binding signal (z-score),[5],-0.032
same,glycan array binding signal (z-score),[6],-0.273
same,glycan array binding signal (z-score),[7],-0.226
same,glycan array binding signal (z-score),[8],1.46
same,glycan array binding signal (z-score),[9],0.476
same,glycan array binding signal (z-score),[10],-0.16
same,glycan array binding signal (z-score),[11],0.02
same,glycan array binding signal (z-score),[12],0.163
same,glycan array binding signal (z-score),[13],-0.308
same,glycan array binding signal (z-score),Fuc(a1-4)GlcNAc,2.72
same,glycan array binding signal (z-score),[14],0.036
same,glycan array binding signal (z-score),[15],-0.268
same,glycan array binding signal (z-score),[16],-0.166
same,glycan array binding signal (z-score),[17],-0.337
same,glycan array binding signal (z-score),[18],1.63
same,glycan array binding signal (z-score),[19],-0.281
same,glycan array binding signal (z-score),[20],-0.219
same,glycan array binding signal (z-score),[21],1.78
same,glycan array binding signal (z-score),[22],-0.289
same,glycan array binding signal (z-score),Gal(b1-6)Gal,0.208
same,glycan array binding signal (z-score),[23],0.165
same,glycan array binding signal (z-score),Gal3S4S(b1-4)GlcNAc,-0.092
same,glycan array binding signal (z-score),Gal3S6S(b1-4)GlcNAc6S,-0.035
same,glycan array binding signal (z-score),Gal6S(b1-4)Glc6S,-0.41
same,glycan array binding signal (z-score),GlcA(b1-3)GlcNAc,-0.118
same,glycan array binding signal (z-score),[24],-0.344
same,glycan array binding signal (z-score),[25],1.26
same,glycan array binding signal (z-score),[26],-0.395
same,glycan array binding signal (z-score),[27],-0.264
same,glycan array binding signal (z-score),[28],-0.3
same,glycan array binding signal (z-score),GlcNAc(b1-3)Man,3.03
same,glycan array binding signal (z-score),GlcNAc(b1-4)GlcNAc,10.4
same,glycan array binding signal (z-score),GlcNAc(b1-6)GalNAc,-0.018
same,glycan array binding signal (z-score),[29],1.49
same,glycan array binding signal (z-score),[30],-0.289
same,glycan array binding signal (z-score),Neu5Ac(a2-3)Gal(b1-4)Glc,2.16
same,glycan array binding signal (z-score),[31],-0.043
same,glycan array binding signal (z-score),[32],0.36
same,glycan array binding signal (z-score),Neu5Ac(a2-6)Gal,-0.129
same,glycan array binding signal (z-score),[33],-0.391
same,glycan array binding signal (z-score),[34],-0.278
same,glycan array binding signal (z-score),[35],-0.207
same,glycan array binding signal (z-score),[36],-0.286
same,glycan array binding signal (z-score),Neu5Ac(a2-8)Neu5Ac,-0.021
same,glycan array binding signal (z-score),[37],-0.328
same,glycan array binding signal (z-score),Neu5Gc(a2-3)Gal(b1-4)Glc,0.187
same,glycan array binding signal (z-score),[38],2.36
same,glycan array binding signal (z-score),[39],-0.046
